These results are taken from PubChem BioAssay (NCI).

About 83,000 compounds went through this panel and 20% of them were active in at least one assay; those are over-represented in the sample as a whole.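 Results are percent growth after 48 hours of single-concentration exposure. 100 means growth as in untreated cells, lower positive values show inhibition; negative values down to -100 show cell death.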 Unmarked numbers belong to inactive results. Activity calls are given as the source filed them. How the source made its calls: active means growth percent below 10; inactive means the rest.

Test systems include NCI-H23 lung; NCI-H226 lung; NCI-H322M lung; HOP-62 NSCLC; NCI-H460 lung; HOP-92 NSCLC; NCI-H522 lung; A549/ATCC NSCLC; 786-0 renal; COLO 205 colon.
Assay in all cases: NCI-60 one-dose screen, 48 h (100 = growth as untreated, 0 = no growth, -100 = all killed)
Holding throughout (conditions): 10 µM unless noted

Regarding `Cc1cc(C(C)(C)C)ccc1S`, the growth was 108% in the assay on NCI-H23 lung; 96.3% in the assay with NCI-H226 lung; 95.9% in the assay on NCI-H322M lung; 96.2% in the assay on HOP-62 NSCLC; 114% with NCI-H460 lung; 86.3% in the assay on HOP-92 NSCLC. Also, the growth was 85.8% in the assay with NCI-H522 lung, 111% in the assay on A549/ATCC NSCLC, 99.9% in the assay on 786-0 renal and 116% in the assay on COLO 205 colon.

Turning to `O=C(O)COc1ccc(-c2cssc2=S)cc1`, the growth in the assay with NCI-H23 lung was 102%; in the assay with NCI-H226 lung, 99.1%; in the assay on NCI-H322M lung it was 104%; in the assay on HOP-62 NSCLC, 104%; in the assay on NCI-H460 lung it was 113%; with HOP-92 NSCLC it was 111%. Besides, the growth in the assay with NCI-H522 lung is 85.6%; with A549/ATCC NSCLC it was 97.6%; in the assay on 786-0 renal it was 101%; in the assay with COLO 205 colon it was 109%.

Consider `Cc1ccc(S(=O)(=O)Nc2c(Br)cc(Br)cc2C(N)=O)cc1`, for which the growth in the assay with NCI-H23 lung was 96%; with NCI-H226 lung, 102%; in the assay with NCI-H322M lung, 88.4%; in the assay with HOP-62 NSCLC it was 109%; in the assay on NCI-H460 lung it was 105%; in the assay with HOP-92 NSCLC, 94.4%. The growth is 115% in the assay on NCI-H522 lung, 117% with A549/ATCC NSCLC, 101% in the assay with 786-0 renal and 103% in the assay with COLO 205 colon.

As for `COc1cc(-c2ncn(/C=C\C(=O)OC(C)C)n2)cc(C(F)(F)F)c1`, the growth with NCI-H23 lung was 17.5%; in the assay with NCI-H226 lung, -47% (active); in the assay with NCI-H322M lung, 0.838% (active); in the assay on HOP-62 NSCLC, -18.5% (active); with NCI-H460 lung it was -31.7% (active); in the assay on HOP-92 NSCLC, 7.61% (active). For the same compound, the growth is -70.9% (active) with NCI-H522 lung, 12.9% in the assay with A549/ATCC NSCLC, 9.65% (active) in the assay with 786-0 renal and -62.2% (active) with COLO 205 colon.

Consider `Cc1[nH]c2ccc(F)cc2c1CCNC(=O)C1CCN(C(=O)c2ccccc2)CC1`, for which the growth in the assay with NCI-H23 lung was 99.3% [25 µM]; in the assay on NCI-H226 lung, 83.7% [25 µM]; with NCI-H322M lung, 86.3% [25 µM]; in the assay with HOP-62 NSCLC, 84.6% [25 µM]; with NCI-H460 lung, 101% [25 µM]; in the assay with HOP-92 NSCLC, 4.45% [25 µM] (active). For the same compound, the growth with NCI-H522 lung was 89.3% [25 µM]; in the assay with A549/ATCC NSCLC it was 96.6% [25 µM]; with 786-0 renal, 88.9% [25 µM]; in the assay with COLO 205 colon it was 90.9% [25 µM].

In the case of `Cc1nc2c3c(ncn2n1)Oc1c(c(=O)[nH]c2ccccc12)C3c1ccc(Cl)cc1` (stereo unspecified), the growth was 103% in the assay with NCI-H23 lung; 98% with NCI-H226 lung; 100% with NCI-H322M lung; 87.3% in the assay with HOP-62 NSCLC; 101% with NCI-H460 lung; 74.2% in the assay on HOP-92 NSCLC. In addition, the growth in the assay on NCI-H522 lung is 87.6%; with A549/ATCC NSCLC, 97.4%; with COLO 205 colon, 107%.

With `CN1C=CN(Cc2ccc(-c3ccccn3)nc2)[CH-]1.CN1C=CN(Cc2ccc(-c3ccccn3)nc2)[CH-]1.[Au+3]`, the growth in the assay on NCI-H23 lung was 36.3%; in the assay on NCI-H226 lung it was 66.7%; in the assay with NCI-H322M lung, -3% (active); with HOP-62 NSCLC, 61.6%; with NCI-H460 lung it was 21.3%; in the assay with HOP-92 NSCLC, 66.6%. In addition, the growth in the assay on NCI-H522 lung is 34.2%; in the assay on A549/ATCC NSCLC, 45.2%; in the assay on 786-0 renal, 52.8%; with COLO 205 colon, 28.4%.

In the case of `CCCCOc1ccc(/C=C2/SC(N3CCOCC3)=NC2=O)cc1OCC`, the growth in the assay with NCI-H23 lung was 98.6%; in the assay with NCI-H226 lung it was 92%; in the assay on NCI-H322M lung it was 94.3%; with HOP-62 NSCLC, 104%; with NCI-H460 lung, 99.5%; in the assay on HOP-92 NSCLC, 70.7%. Also, the growth in the assay with NCI-H522 lung is 75%; with A549/ATCC NSCLC, 96%; in the assay with COLO 205 colon it was 113%.

As to `Cc1nc2ncccc2nc1Nc1ccc(S(=O)(=O)Nc2ccccn2)cc1`, the growth in the assay on NCI-H23 lung was 90.6%; in the assay with NCI-H226 lung, 94.5%; with NCI-H322M lung, 96.1%; in the assay with HOP-62 NSCLC, 97%; with NCI-H460 lung, 106%; in the assay with HOP-92 NSCLC, 54.3%. In addition, the growth was 81.6% in the assay with NCI-H522 lung, 101% in the assay on A549/ATCC NSCLC, 94.9% in the assay on 786-0 renal and 98.5% with COLO 205 colon.

For `COc1cc(/C(C#N)=C/c2ccc3c(c2OC)OCO3)cc2c1OCO2`, the growth is 30.9% in the assay on NCI-H23 lung; 89.9% in the assay with NCI-H226 lung; 35.2% with NCI-H322M lung; 31.2% in the assay on HOP-62 NSCLC; 9.09% (active) in the assay on NCI-H460 lung; 61.2% in the assay on HOP-92 NSCLC. Further, the growth in the assay on NCI-H522 lung is -19.1% (active); with A549/ATCC NSCLC it was 27.9%; in the assay with 786-0 renal, 33.7%; in the assay on COLO 205 colon, -3.05% (active).

With `CC(=O)Oc1csc(N(C(C)=O)c2cccc(C(F)(F)F)c2)n1`, the growth in the assay with NCI-H23 lung was 94.7%; in the assay on NCI-H226 lung, 93.3%; in the assay on NCI-H322M lung it was 99%; in the assay with HOP-62 NSCLC it was 94.4%; in the assay with NCI-H460 lung it was 102%; in the assay with HOP-92 NSCLC, 45.7%. In addition, the growth in the assay with NCI-H522 lung is 83.1%; in the assay with A549/ATCC NSCLC it was 92.3%; in the assay on COLO 205 colon, 107%.

Regarding `CC(=O)Nc1scc[n+]1Cc1ccccc1`, the growth is 88% in the assay on NCI-H23 lung; 106% in the assay with NCI-H226 lung; 131% in the assay on NCI-H322M lung; 105% with HOP-62 NSCLC; 112% in the assay with NCI-H460 lung; 99.2% in the assay on HOP-92 NSCLC. Further, the growth in the assay with NCI-H522 lung was 103%; with A549/ATCC NSCLC, 104%; in the assay on 786-0 renal it was 102%; with COLO 205 colon, 111%.

For the compound `N#Cc1ccc(N2Cc3ccccc3OC3=C2C(=O)c2c(O)ccc(O)c2C3=O)cc1`, the growth in the assay on NCI-H23 lung was 14.2%; in the assay with NCI-H226 lung, 10.4%; with NCI-H322M lung it was 66.8%; with HOP-62 NSCLC, 16%; in the assay with NCI-H460 lung, 46.9%; in the assay on HOP-92 NSCLC, -66.2% (active). Besides, the growth was -75.6% (active) in the assay on NCI-H522 lung, 72.9% with A549/ATCC NSCLC, -42.9% (active) in the assay on 786-0 renal and -69.3% (active) in the assay on COLO 205 colon.

For the compound `CCO/C=N/C1=C(C#N)C(c2ccc(Cl)cc2)c2c(c3ccc(C)cc3[nH]c2=O)O1` (stereo unspecified), the growth in the assay on NCI-H23 lung was 85.4%; in the assay with NCI-H226 lung it was 78.9%; with NCI-H322M lung, 88%; in the assay on HOP-62 NSCLC it was 70.7%; in the assay on NCI-H460 lung, 95%; with HOP-92 NSCLC, 50.7%. The values for the growth with NCI-H522 lung, with A549/ATCC NSCLC and in the assay on COLO 205 colon were 74.2%, 90.2% and 96.1%, respectively.
